# In PubChem BioAssay (NCATS):
# Several values for one entry are separate records, joined by “and”; a condition that tells them apart may be missing. Identical values can stand only once. Results filed as inconclusive are left out. Activity calls are given as the source filed them. Unless noted, the call rests on the fitted dose curve.
# Columns and labels:
# [1] = molecular target: Cytochrome P450 1A2 (Homo sapiens) (UniProt P05177); assay: p450-cyp1a2 (AID 410); further: potency means the concentration at half of the fitted maximal effect;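 on activity change, negative = inhibition: -100% = full effect of reference inhibitor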
# Cytochrome P450 1A2 (Homo sapiens), sequence (P05177 whole entry, looked up): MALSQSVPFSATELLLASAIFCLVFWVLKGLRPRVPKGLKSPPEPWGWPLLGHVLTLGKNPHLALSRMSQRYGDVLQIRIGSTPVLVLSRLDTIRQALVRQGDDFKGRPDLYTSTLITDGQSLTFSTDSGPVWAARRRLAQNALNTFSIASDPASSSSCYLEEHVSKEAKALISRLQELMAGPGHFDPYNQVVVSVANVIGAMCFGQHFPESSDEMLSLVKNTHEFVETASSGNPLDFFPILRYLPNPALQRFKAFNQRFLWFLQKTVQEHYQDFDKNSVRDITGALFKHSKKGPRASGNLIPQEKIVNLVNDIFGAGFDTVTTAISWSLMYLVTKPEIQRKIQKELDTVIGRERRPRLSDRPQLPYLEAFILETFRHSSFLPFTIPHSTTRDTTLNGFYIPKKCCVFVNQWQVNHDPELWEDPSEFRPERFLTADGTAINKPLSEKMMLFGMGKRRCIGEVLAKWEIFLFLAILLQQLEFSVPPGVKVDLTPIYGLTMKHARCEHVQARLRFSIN
# Outline: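 20nM CYP1A2 with 100uM Luciferin-ME (at Km) in 100mM KPO4; compound preincubated 10 min, NADPH regeneration added, 60 min at room temperature. Luciferin quantified by luminescence after detection reagent; normalized to 57 uM furafylline.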
# [2] = molecular target: Glucocorticoid receptor (Homo sapiens) (UniProt P04150); assay: GR-GFP Redistribution (AID 450;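 active means compounds whose dose series gives a full or clear partial fitted curve of increased nuclear translocation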; further: potency means the concentration at half of the fitted maximal effect); details: U2OS GR-GFP nuclear translocation, laser cytometry, 2 h
# Glucocorticoid receptor (Homo sapiens), sequence (P04150 whole entry, looked up, the tested form may be a part): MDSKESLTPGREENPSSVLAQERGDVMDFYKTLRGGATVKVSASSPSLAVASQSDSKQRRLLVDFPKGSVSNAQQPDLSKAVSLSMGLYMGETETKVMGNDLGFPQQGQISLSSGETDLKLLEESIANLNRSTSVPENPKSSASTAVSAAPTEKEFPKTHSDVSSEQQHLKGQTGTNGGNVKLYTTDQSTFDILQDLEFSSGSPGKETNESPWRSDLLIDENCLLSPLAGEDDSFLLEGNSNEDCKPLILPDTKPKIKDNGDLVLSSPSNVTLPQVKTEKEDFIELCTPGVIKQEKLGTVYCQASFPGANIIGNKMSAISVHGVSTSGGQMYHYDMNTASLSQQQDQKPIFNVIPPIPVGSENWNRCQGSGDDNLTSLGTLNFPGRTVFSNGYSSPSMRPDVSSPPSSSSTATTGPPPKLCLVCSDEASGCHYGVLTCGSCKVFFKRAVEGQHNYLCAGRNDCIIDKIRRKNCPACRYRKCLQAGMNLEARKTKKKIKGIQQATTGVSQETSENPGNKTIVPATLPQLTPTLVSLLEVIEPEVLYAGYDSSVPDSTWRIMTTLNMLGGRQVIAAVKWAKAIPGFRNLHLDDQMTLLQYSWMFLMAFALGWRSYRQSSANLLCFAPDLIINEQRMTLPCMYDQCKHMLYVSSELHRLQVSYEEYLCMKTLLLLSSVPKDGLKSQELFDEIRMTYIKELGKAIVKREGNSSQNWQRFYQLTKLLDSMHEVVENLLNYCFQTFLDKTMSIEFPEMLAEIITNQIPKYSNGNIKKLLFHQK
# [3] = molecular target: Glucocorticoid receptor (Homo sapiens) (UniProt P04150); assay: GR-EFC Redistribution (AID 451); details: CHO-K1 GR-EFC translocation, beta-gal luminescence, 2 h; further: potency means the concentration at half of the fitted maximal effect
# Outline: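 CHO-K1 cells expressing nuclear EA and GR-ED fragments of b-gal; compounds titrated up to 46 uM final, 2 h at 37 C. GR nuclear translocation read as complemented b-gal luminescence after 1 h RT detection.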
# [4] = molecular target: Mitogen-activated protein kinase 10 (Mus musculus) (UniProt Q61831); assay: JNK3 AlphaScreen Assay (AID 530; active means well fitted curve in either direction with a large enough effect, not every such curve was filed as active;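 further: kinase came from lysate of stimulated human HepG2 cells; signal reports phosphorylation of biotinylated GST-cJun 1-79 at Ser73 with 10 µM ATP; on the % scale 0 is the no-effect control and ±100 the full control effect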)
# Outline: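 Pre-activated (IL-1β/TNFα) JNK3 in HepG2 lysates phosphorylates biotin-GST-cJun(1-79), 10 uM ATP; anti-phospho-cJun(Ser73) AlphaScreen read at room temperature, pH 7.6 Tris buffer. Compounds pre-incubated 15 min as titrations.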
# [5] = molecular target: 3',5'-cyclic-AMP phosphodiesterase 4B (Homo sapiens) (UniProt Q07343); assay: qHTS Assay for Inhibitors of PDE-IV (AID 607; active means well fitted activation curve with a large enough effect in the main read-out, with a control signal flat, not every such curve was filed as active; further: % of control where 0% means no effect)
# 3',5'-cyclic-AMP phosphodiesterase 4B (Homo sapiens), sequence (Q07343 whole entry, looked up): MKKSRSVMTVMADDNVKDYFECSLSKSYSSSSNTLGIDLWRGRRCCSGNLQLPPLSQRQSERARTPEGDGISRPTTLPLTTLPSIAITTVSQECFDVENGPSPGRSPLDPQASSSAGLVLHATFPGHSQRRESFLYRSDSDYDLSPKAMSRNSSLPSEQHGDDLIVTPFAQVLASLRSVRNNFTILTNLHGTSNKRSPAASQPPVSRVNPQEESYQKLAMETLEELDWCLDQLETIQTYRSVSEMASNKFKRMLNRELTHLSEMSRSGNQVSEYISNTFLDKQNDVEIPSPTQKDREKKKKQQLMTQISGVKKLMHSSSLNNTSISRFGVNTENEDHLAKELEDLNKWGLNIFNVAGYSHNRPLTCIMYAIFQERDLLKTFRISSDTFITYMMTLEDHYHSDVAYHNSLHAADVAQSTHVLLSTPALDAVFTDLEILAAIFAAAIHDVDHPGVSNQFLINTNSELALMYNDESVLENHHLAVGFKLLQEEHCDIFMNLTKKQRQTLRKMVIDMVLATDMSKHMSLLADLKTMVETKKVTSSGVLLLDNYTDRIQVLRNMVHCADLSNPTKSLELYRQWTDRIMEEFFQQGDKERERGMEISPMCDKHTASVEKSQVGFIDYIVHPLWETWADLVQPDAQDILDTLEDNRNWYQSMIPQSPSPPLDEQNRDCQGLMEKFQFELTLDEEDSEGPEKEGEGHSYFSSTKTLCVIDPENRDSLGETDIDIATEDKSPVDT
# Outline: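 Live HEK293 cells with a modified cyclic nucleotide-gated (CNG) channel report intracellular cAMP via membrane-potential dye fluorescence (ex 535/em 590 nm). Endogenous PDE-IV was targeted. Compounds were tested at up to 22.9 uM final; RO 20-1724 100 uM served as control.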
# [6] = molecular target: Cytochrome P450 3A4 (Homo sapiens) (UniProt P08684); assay: qHTS Assay for Inhibitors and Substrates of Cytochrome P450 3A4 (AID 884; active means well fitted curve in the direction sought with a large enough effect; an effect the other way counts as inactive or inconclusive; further: on the % scale 0 is the no-effect control and ±100 the full control effect; nearly all actives have a fitted effect of over 50% in size)
# Cytochrome P450 3A4 (Homo sapiens), sequence (P08684 whole entry, looked up): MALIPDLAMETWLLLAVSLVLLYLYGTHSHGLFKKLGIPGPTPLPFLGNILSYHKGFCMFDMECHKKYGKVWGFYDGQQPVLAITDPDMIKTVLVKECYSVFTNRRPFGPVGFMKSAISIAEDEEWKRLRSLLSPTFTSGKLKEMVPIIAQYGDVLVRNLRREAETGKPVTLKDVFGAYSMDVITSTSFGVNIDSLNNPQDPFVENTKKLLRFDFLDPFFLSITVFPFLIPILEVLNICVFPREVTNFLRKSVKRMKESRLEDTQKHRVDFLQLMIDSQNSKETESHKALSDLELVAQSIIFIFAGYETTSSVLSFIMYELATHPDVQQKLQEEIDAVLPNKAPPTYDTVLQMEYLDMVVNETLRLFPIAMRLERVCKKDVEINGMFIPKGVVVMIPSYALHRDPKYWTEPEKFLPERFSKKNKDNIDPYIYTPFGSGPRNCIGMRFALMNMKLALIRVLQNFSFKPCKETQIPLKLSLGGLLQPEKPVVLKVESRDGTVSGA
# Outline: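 20 nM human CYP3A4 with 25 uM Luciferin-PPXE (at KM) in 200 mM KPO4, preincubated 10 min with compound; NADPH regeneration started a 60 min RT reaction. Luciferin detected by luminescence, normalized to 57 uM ketoconazole as full inhibition.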
# [7] = qHTS Assay for Lipid Storage Modulators (AID 1519); details: Drosophila S3 cells, BODIPY lipid droplet/cell ratio, laser cytometry, cells loaded with oleic acid
# Outline: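 Cells seeded at 5,000 per well were treated with compounds over a concentration series and loaded with oleic acid (400 uM, as added). Lipid droplet fluorescence (488 nm excitation, 500-530 nm channel) was read by laser-scanning cytometry and normalized to 20 uM Triacsin C.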
# [8] = AP1 Signaling Pathway (AID 357; active means well fitted curve in either direction with a large enough effect, not every such curve was filed as active;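 further: ME-180 reporter cells stimulated with EGF at its EC50 level; on the % scale 0 is the no-effect control and ±100 the full control effect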)
# Outline: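 AP-1-bla ME-180 cells, Opti-MEM + 0.5% dialyzed FBS, plated overnight 37 °C. Cpd titration + EC50 EGF, 5 h 37 °C. CCF4 2.5 h RT; ex 405, em 460/530 ratio → %activity, AC50.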
# [9] = Stat Signaling Pathway (AID 446; active means well fitted curve in either direction with a large enough effect, not every such curve was filed as active;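 further: ME-180 cervical cancer cells given 40 pM IL-6 alongside compound; SIE-controlled beta-lactamase reporter measured as 460/530 nm FRET emission ratio; on the % scale 0 is the no-effect control and ±100 the full control effect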)
# Outline: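 IL-6/STAT signaling read in ME-180 cells via an SIE beta-lactamase reporter. Stimulus was 40 pM IL-6 (its AC50) for 5 hrs, so both activation and inhibition register.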
# [10] = molecular target: Cytochrome P450 3A4 (Homo sapiens) (UniProt P08684); assay: qHTS Assay for Activators of Cytochrome P450 3A4 (AID 885; active means well fitted curve in the direction sought with a large enough effect; an effect the other way counts as inactive or inconclusive; further: potency means the concentration at half of the fitted maximal effect; nearly all actives have a fitted effect of over 65% in size)
# Outline: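 Quantitative HTS format: compounds preincubated with 20nM human CYP3A4 and Luciferin-PPXE substrate at KM, reaction started by NADPH regeneration, stopped after 60 min, luciferase luminescence read 20 min later.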
# [11] = NFAT Signaling Pathway (AID 444; active means well fitted curve in either direction with a large enough effect, not every such curve was filed as active;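 further: carbachol stimulus at about its EC50 of 1 µM final; on the % scale 0 is the no-effect control and ±100 the full control effect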); details: Jurkat NFAT-bla M1, carbachol, beta-lactamase ratio, 5 h; at 17.2 µM (top of the series)
# Outline: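 Jurkat cells with NFAT-driven β-lactamase reporter and co-expressed M1 receptor, stimulated with carbachol (final 1 uM, ~EC50), compound titration, 5 h at 37 °C. CCF4 loaded 1 h at RT; 460/530 nm ratio gave %activity and AC50.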
# [12] = molecular target: Ubiquitin carboxyl-terminal hydrolase 1 (Homo sapiens) (UniProt O94782); assay: Inhibitors of USP1/UAF1: Pilot qHTS (AID 504865; active means well fitted curve in the direction sought with a large enough effect; an effect the other way counts as inactive or inconclusive;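 further: rhodamine fluorescence freed from ubiquitin-rhodamine substrate followed over time; top concentration of the series differs between compounds; on the % scale 0 is the no-effect control and ±100 the full control effect; nearly all actives have a fitted effect of over 35% in size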)
# Ubiquitin carboxyl-terminal hydrolase 1 (Homo sapiens), sequence (O94782 whole entry, looked up): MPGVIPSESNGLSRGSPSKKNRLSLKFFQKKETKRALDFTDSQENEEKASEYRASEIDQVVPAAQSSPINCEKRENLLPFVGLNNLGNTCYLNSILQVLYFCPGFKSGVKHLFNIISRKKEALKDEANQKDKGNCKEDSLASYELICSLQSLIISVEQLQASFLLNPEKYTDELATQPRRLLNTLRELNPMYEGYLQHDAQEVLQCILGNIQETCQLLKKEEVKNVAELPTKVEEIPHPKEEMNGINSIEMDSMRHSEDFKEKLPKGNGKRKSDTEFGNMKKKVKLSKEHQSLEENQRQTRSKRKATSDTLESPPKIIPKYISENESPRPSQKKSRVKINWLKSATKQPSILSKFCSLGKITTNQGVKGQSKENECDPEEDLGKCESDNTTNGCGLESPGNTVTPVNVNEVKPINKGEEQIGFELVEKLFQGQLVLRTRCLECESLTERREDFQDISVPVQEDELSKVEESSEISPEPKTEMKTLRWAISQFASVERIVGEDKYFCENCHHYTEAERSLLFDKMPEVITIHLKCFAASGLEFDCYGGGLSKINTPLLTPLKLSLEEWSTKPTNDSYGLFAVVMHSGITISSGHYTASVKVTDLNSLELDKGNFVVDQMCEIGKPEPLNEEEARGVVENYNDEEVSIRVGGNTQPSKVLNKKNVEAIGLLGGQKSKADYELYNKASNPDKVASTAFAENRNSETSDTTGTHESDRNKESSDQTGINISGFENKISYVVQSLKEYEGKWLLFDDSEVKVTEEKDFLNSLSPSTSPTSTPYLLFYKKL
# Outline: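 Deubiquitinase activity followed as kinetic rhodamine fluorescence release from 150 nM Ub-Rho. 1 nM USP1/UAF1 with compound, after 15 min room-temperature preincubation, in HEPES pH 7.8 buffer containing TCEP, EDTA, BSA and Tween-20.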
# [13] = molecular target: ATP-dependent 6-phosphofructokinase (Trypanosoma brucei brucei) (UniProt O15648); assay: qHTS Assay to Find Inhibitors of T. brucei phosphofructokinase: hit validation (AID 492961; active means well fitted curve in the direction sought with a large enough effect; an effect the other way counts as inactive or inconclusive; further: on the % scale 0 is the no-effect control and ±100 the full control effect)
# ATP-dependent 6-phosphofructokinase (Trypanosoma brucei brucei), sequence (O15648 whole entry, looked up): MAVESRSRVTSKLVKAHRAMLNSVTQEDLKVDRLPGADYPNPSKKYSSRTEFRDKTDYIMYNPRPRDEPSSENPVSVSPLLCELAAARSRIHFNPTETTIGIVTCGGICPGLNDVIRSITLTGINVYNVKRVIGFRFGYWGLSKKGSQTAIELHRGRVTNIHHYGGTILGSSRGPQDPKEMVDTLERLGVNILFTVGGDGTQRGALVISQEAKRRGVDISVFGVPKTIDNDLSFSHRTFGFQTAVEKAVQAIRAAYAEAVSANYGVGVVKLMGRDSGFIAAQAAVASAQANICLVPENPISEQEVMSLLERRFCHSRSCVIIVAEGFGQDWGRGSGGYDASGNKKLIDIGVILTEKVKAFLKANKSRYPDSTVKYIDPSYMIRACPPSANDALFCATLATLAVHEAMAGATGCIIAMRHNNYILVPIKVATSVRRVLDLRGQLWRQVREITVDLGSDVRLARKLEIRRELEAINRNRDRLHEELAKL
# Outline: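 Luminescence from ADP-Glo reports ADP generated as T. brucei PFK (1.25 nM) phosphorylates 0.5 mM fructose-6-phosphate using 0.1 mM ATP. Reactions ran 45 min at room temperature, pH 8.0.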
# [14] = molecular target: Luciferin 4-monooxygenase (Photinus pyralis) (UniProt P08659); assay: Biochemical firefly luciferase enzyme assay for NPC (AID 624030; active means well fitted curve in the direction sought with a large enough effect; an effect the other way counts as inactive or inconclusive;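 further: purified P. pyralis luciferase at 10 nM with luciferin and ATP substrate; 0% = DMSO and -100% = full luciferase inhibition by PTC124 control; nearly all actives have a fitted effect of over 70% in size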)
# Luciferin 4-monooxygenase (Photinus pyralis), sequence (P08659 whole entry, looked up): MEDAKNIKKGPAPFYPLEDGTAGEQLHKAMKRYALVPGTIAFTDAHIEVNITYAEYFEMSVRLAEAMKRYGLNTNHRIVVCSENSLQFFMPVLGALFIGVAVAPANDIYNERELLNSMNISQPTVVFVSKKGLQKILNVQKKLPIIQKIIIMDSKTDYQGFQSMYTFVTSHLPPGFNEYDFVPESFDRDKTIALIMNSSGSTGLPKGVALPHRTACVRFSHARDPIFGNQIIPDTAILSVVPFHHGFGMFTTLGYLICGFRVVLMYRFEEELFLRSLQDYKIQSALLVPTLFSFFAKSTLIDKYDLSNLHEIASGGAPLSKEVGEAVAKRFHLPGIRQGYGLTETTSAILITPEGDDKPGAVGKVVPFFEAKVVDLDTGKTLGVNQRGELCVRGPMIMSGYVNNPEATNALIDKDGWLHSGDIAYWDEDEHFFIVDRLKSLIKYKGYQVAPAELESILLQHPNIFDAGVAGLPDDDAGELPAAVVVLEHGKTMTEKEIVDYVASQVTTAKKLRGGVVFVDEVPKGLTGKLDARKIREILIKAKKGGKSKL
# Outline: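 Purified P. pyralis luciferase at 10 nM in 50 mM Tris Acetate (final), luminescence read within 5 minutes of enzyme addition to compounds. Activity normalised to PTC124 versus DMSO; concentration-response curves classed by r2, magnitude and activity.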
# [15] = qHTS profiling for inhibitors of Plasmodium falciparum proliferation (AID 504749; active means well fitted curve in the direction sought with a large enough effect; an effect the other way counts as inactive or inconclusive;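 further: 0% = DMSO vehicle and full inhibition = artemisinin control; nearly all actives have a fitted effect of over 60% in size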); details: P. falciparum in erythrocytes, SYBR Green DNA, 72 h, at 28.7 µM (top of the series)
# Outline: (§1)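 P. falciparum-infected erythrocytes (0.3% parasitemia, 2.5% hematocrit) incubated with compound 72 h at 37 C, 5% CO2. Parasite DNA detected by SYBR Green after lysis, overnight at room temperature; normalised to 0.29 uM artemisinin and DMSO.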
# [16] = test system: AS120; assay: as above; details: P. falciparum in erythrocytes, SYBR Green DNA, 72 h; series mostly up to 28.7 µM
# Outline: as §1
# [17] = test system: ATS189; assay: as above; details: P. falciparum in erythrocytes, SYBR Green DNA, 72 h; series mostly up to 28.7 µM
# Outline: as §1
# [18] = test system: DFO2036; assay: as above; details: P. falciparum in erythrocytes, SYBR Green DNA, 72 h; series mostly up to 28.7 µM
# Outline: as §1
# [19] = Confirmation and Secondary Assay for Modulators of Hemoglobin Beta Chain Splicing at IVS2 654 locus (AID 910; active means well fitted curve in the direction sought with a large enough effect; an effect the other way counts as inactive or inconclusive;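 further: HeLa cells stably carrying EGFP split by mutant beta-globin IVS2-654 intron; % of control where 0% means no effect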)
# Outline: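 HeLa cells stably expressing EGFP interrupted by β-globin IVS2-654 intron, seeded overnight in Opti-MEM/2% FCS, then treated 2 days at 37 °C. Restored splicing read as total peak GFP intensity per well by laser scanning cytometry (488 nm excitation, 500–520 nm emission); 500 nM antisense PNA as control.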
# [20] = measured here: cell count channel max response
# [21] = measured here: lipid channel max response
structure (smiles),measurement,setting,value
c1cncc([C@H]2CCCCN2)c1,Potency,[1],0.1 µM (active)
same,Potency,[2],> 46 µM (inactive)
same,Potency,[3],> 46 µM (inactive)
same,outcome,[4],inactive
same,Potency,[5],inactive
same,Potency,[6],inactive
same,"activity change, negative = inhibition",[7]; at 57.5 µM (top of the series),0.698% (inactive)
same,max response,[7]; [20],18.4%
same,max response,[7]; [21],19.6%
N#Cc1ccc(CN2CCC3(CC2)CCN(C(=O)Oc2ccccc2)CC3)cc1,outcome,[8],inactive
same,Potency,[1],inactive
same,outcome,[9],inactive
same,Potency,[3],> 46 µM (inactive)
same,outcome,[4],inactive
same,Potency,[5],inactive
same,Potency,[6],inactive
same,Potency,[10],15.8 µM (active)
same,"activity change, negative = inhibition",[7]; at 57.5 µM (top of the series),0.91% (inactive)
same,max response,[7]; [20],-4.88%
same,max response,[7]; [21],-1.78%
C[C@H]1CC[C@@]2(NC1)O[C@@H]1C[C@H]3[C@@H]4CC=C5C[C@@H](O)CC[C@]5(C)[C@@H]4CC[C@]3(C)[C@@H]1[C@@H]2C,Potency,[1],inactive
same,"activity change, negative = inhibition",[11],7.82% (inactive)
same,outcome,[9],inactive
same,Potency,[2],> 20.6 µM (inactive)
same,Potency,[3],> 20.6 µM (inactive)
same,outcome,[4],inactive
same,Potency,[5],inactive
same,"activity change, negative = inhibition",[7]; at 25.7 µM (top of the series),-1.61% (inactive)
same,max response,[7]; [20],0.522%
same,max response,[7]; [21],-7.85%
same,Potency,[12],inactive
N[C@H]1C[C@H]1c1ccccc1,outcome,[8],inactive
same,Potency,[1],5.01 µM (active)
same,outcome,[9],inactive
same,outcome,[4],inactive
same,Potency,[5],inactive
same,"activity change, negative = inhibition",[7]; at 25.7 µM (top of the series),-0.294% (inactive)
same,max response,[7]; [20],5.35%
same,max response,[7]; [21],3.84%
same,Potency,[13],inactive
same,Potency,[12],inactive
same,Potency,[14],inactive
same,"activity, negative = inhibition",[15]; parasite line A,10.1% (inactive)
same,"activity, negative = inhibition",[15]; parasite line B,3.27% (inactive)
same,Potency,[16],inactive
same,Potency,[17],inactive
same,Potency,[18],inactive
C[C@@]12CC[C@H](O)C[C@@H]1CC[C@H]1[C@@H]2C[C@@H](O)[C@]2(C)[C@@H](C3=CC(=O)OC3)CC[C@]12O,Potency,[1],inactive
same,outcome,[9],inactive
same,Potency,[2],> 20.6 µM (inactive)
same,Potency,[3],> 20.6 µM (inactive)
same,outcome,[4],inactive
same,"activity change, negative = inhibition",[7]; at 25.7 µM (top of the series),-4.23% (inactive)
same,max response,[7]; [20],-5.31%
same,max response,[7]; [21],-9.41%
same,Potency,[12],inactive
C[C@H]1[C@@H](O)[C@@H](C)/C=C\C=CCC\C=C/C=C\C=C/C=C[C@@H](O[C@H]2O[C@@H](C)[C@@H](O)[C@@H](N)[C@@H]2O)C[C@@H]2O[C@@](O)(C[C@@H](O)[C@H]2C(=O)O)C[C@@H](O)[C@@H](O)CC[C@@H](O)C[C@@H](O)C[C@@H](O)CC(=O)O[C@H]1C,outcome,[8],inactive
same,outcome,[9],inactive
same,outcome,[4],inactive
same,Potency,[5],inactive
same,"activity change, negative = inhibition",[7]; at 25.7 µM (top of the series),-0.591% (inactive)
same,max response,[7]; [20],5.63%
same,max response,[7]; [21],6.3%
c1ccc2c(c1)[nH]c1cnccc12,outcome,[8],inactive
same,"activity change, negative = inhibition",[11],25.7% (inactive)
same,outcome,[9],inactive
same,Potency,[6],inactive
same,Potency,[19],inactive
same,"activity change, negative = inhibition",[7]; at 57.5 µM (top of the series),0.155% (inactive)
same,max response,[7]; [20],-9.28%
same,max response,[7]; [21],-6.47%
O=C1C=C2C=C[C@H]3C[C@@]2(O1)[C@H]1CCCCN31,Potency,[1],inactive
same,outcome,[9],inactive
same,Potency,[2],> 20.6 µM (inactive) and > 46 µM (inactive)
same,Potency,[3],> 20.6 µM (inactive) and > 46 µM (inactive)
same,Potency,[5],inactive
same,"activity change, negative = inhibition",[7]; at 25.7 µM (top of the series),-1.11% (inactive)
same,max response,[7]; [20],-16.7%
same,max response,[7]; [21],-17.3%
